# The panel holds about 83,000 compounds, 20% with a hit somewhere; the sample as a whole holds those more often.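 Treatment: one concentration, 48 hours, 96-well format. Scoring: percent growth, with anything below 10 considered active.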 A number with no mark means an inactive call. Calls of active or inactive are those of the source.
# What was measured:
# Experiment in all cases: NCI-60 one-dose screen, 48 h (100 = growth as untreated, 0 = no growth, -100 = all killed)
# Details in all cases: 10 µM unless noted
# NCI-H23 lung = system: NCI-H23 lung
# NCI-H226 lung = system: NCI-H226 lung
# NCI-H322M lung = system: NCI-H322M lung
# HOP-62 NSCLC = system: HOP-62 NSCLC
# NCI-H460 lung = system: NCI-H460 lung
# HOP-92 NSCLC = system: HOP-92 NSCLC
# NCI-H522 lung = system: NCI-H522 lung
# A549/ATCC NSCLC = system: A549/ATCC NSCLC
# 786-0 renal = system: 786-0 renal
# COLO 205 colon = system: COLO 205 colon
# DU-145 prostate = system: DU-145 prostate
# K-562 leukemia = system: K-562 leukemia
# MALME-3M melanoma = system: MALME-3M melanoma
# MDA-MB-231 breast = system: MDA-MB-231 breast
# RXF 393 renal = system: RXF 393 renal
# SF-268 CNS = system: SF-268 CNS
# SF-295 CNS = system: SF-295 CNS
# SF-539 CNS = system: SF-539 CNS
# UACC-257 melanoma = system: UACC-257 melanoma
# M14 melanoma = system: M14 melanoma
Structure (SMILES),growth (NCI-H23 lung),growth (NCI-H226 lung) [%],growth (NCI-H322M lung) [%],growth (HOP-62 NSCLC),growth (NCI-H460 lung),growth (HOP-92 NSCLC),growth (NCI-H522 lung),growth (A549/ATCC NSCLC),growth (786-0 renal),growth (COLO 205 colon),growth (DU-145 prostate),growth (K-562 leukemia),growth (MALME-3M melanoma),growth (MDA-MB-231 breast),growth (RXF 393 renal),growth (SF-268 CNS),growth (SF-295 CNS),growth (SF-539 CNS),growth (UACC-257 melanoma),growth (M14 melanoma)
CCCC(=O)Oc1ccc(/C(=C(\C)c2ccc(Cl)cc2)c2ccc(OCCN(CC)CC)cc2)cc1,-33.4% (active),68.4,24.1,-57.1% (active),-83.9% (active),-13.1% (active),-55% (active),-51% (active),-89.6% (active),-84% (active),-22.9% (active),-19.6% (active),-77.5% (active),-40.9% (active),-79.5% (active),-9.12% (active),-75.9% (active),-77.9% (active),-62.2% (active),-71.8% (active)
O=C(Nc1cccc(-n2ccc3c(NC(=O)c4ccccc4)nccc32)c1)c1cccc(C(F)(F)F)c1,20.8%,35.6,34.2,36.4%,3.05% (active),40.3%,-45.2% (active),7.84% (active),-14.6% (active),-44.5% (active),-10.9% (active),12.1%,48.3%,3.85% (active),-49.4% (active),14.8%,-8.39% (active),4.4% (active),42.4%,7.48% (active)
COC(=O)c1ccc(NC(N)=NCC(C)(C)COc2ccc(C(F)(F)F)cc2)nc1,33.6%,50.7,65.9,76.6%,38.8%,47.1%,37.2%,56.1%,70.9%,-76.7% (active),68.8%,-31.8% (active),82.4%,48.8%,70.7%,66.8%,57.1%,82.6%,62.4%,55.6%
Cc1nssc1=S,91.5%,99.6,85.2,107%,109%,59.9%,82.6%,111%,95.3%,91.2%,113%,93.8%,102%,112%,113%,106%,99.7%,101%,102%,88.2%
CC(=S)Nc1ccccc1,95.7%,89.3,104,82.2%,97.3%,90.7%,88.2%,79.6%,104%,99.8%,103%,101%,89%,95.5%,107%,107%,105%,102%,82.7%,96.6%
[2H]c1nc(Nc2ncc(F)c(-c3cc(F)c4nc(C)n(C(C)C)c4c3)n2)c([2H])c([2H])c1CN1CCN(CC)CC1,48.7%,41.5,41.1,51.2%,43.9%,59.1%,66.1%,36.2%,52.8%,15.6%,59%,-15.9% (active),85.9%,55.5%,-8% (active),54%,59.2%,67.2%,72.3%,46.3%
CCC1S/C(=N\N=C(/C)c2cccs2)N(c2ccccc2)C1=O (stereo not given),101%,136,109,65.4%,112%,85.1%,82.2%,89.5%,86.2%,114%,123%,110%,181%,97.7%,97.3%,89.3%,123%,124%,97.5%,141%

# Source: PubChem BioAssay (NCI)
